Compounds without any hit were thinned out: in the full panel of roughly 79,000, 15% have a hit. Values without a mark were called inactive. Activity calls are given as the source filed them. No stated cut-off is given here; in the data, active means growth inhibition above about 70%; inactive means the rest.
Assay: NCI Yeast Anticancer Drug Screen. Data for the bub3 strain (AID 167)
Settings: S. cerevisiae bub3 mutant strain, at 50.0 µM (retest, dose inferred, filed as 5.0), active compounds read high
Summary of the method: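 In this screen, a yeast mutant lacking normal mitotic checkpoint function is challenged with compound. Relative growth versus vehicle gives the inhibition value.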
COc1ccc2nc3cccc([N+](=O)[O-])c3c(NCCNCCN(C)C)c2c1 gave a growth inhibition of 50%.
In the case of Cc1cccc(/C=N/NC(=S)NC2CCCCC2)n1, the growth inhibition is reported as 79% (active).
In the case of COC(=O)C(=O)c1c(-c2ccc(Cl)c(Cl)c2)[nH]c2[nH]n(-c3ccccc3)c(=O)c2c1=O, the growth inhibition is reported as 84% (active).
With c1ccc([P+](CCN2Cc3ccccc3C2)(c2ccccc2)c2ccccc2)cc1 the growth inhibition was 98% (active).
With Cc1cc(C)c2[s+]snc2c1 the growth inhibition was 61%.
Compound CC(C)(Br)C(=O)/C=C/c1ccccc1 has a growth inhibition of 63%.
Cc1ccc(S(=O)(=O)NC(=O)C2C(=O)CC3(CCCCC3)CC2=O)cc1 showed a growth inhibition of 16%.
In the case of NC(=S)N1N=C2c3ccccc3CC[C@H]2[C@@H]1c1ccc(Cl)cc1, the growth inhibition is reported as 93% (active).
In the case of O=[N+]([O-])/C=C/c1cc2ccc3ccccc3c2[nH]1, the growth inhibition is reported as 96% (active).
For O=C1C(=C2CCCC2)CCC1CN1CCCCC1 (stereo unspecified), the growth inhibition was 80% (active).
For OC(CC(O)(C(F)(F)F)C(F)(F)F)c1ccc(C(O)CC(O)(C(F)(F)F)C(F)(F)F)cc1 (stereo unspecified), the growth inhibition was 100% (active).
For COc1cc2c(cc1OC)[C@@H](Nc1ccc(C#N)cc1)C1COC(=O)[C@@H]1C2c1cc(OC)c(O)c(OC)c1 (stereo partly specified), the growth inhibition was 95% (active).
Compound O=c1cccccc1[O-].O=c1cccccc1[O-].O=c1cccccc1[O-].[Eu+3] has a growth inhibition of 8%.
For O=C1c2ccccc2C(=O)c2sc(Nc3ccccc3Cl)nc21, the growth inhibition was 99% (active).
For NC(CCCCCCCCCCCCC(N)C(=O)c1ccccc1)C(=O)c1ccccc1 (stereo unspecified), the growth inhibition was 94% (active).
For CC1=C(C)C(=O)C2=C(OCCO2)C1=O, the growth inhibition was 35%.

Reference: PubChem BioAssay (NCI)
